Laboratory results taken from PubChem BioAssay (EPA / NIEHS).
Several values for one entry are separate records, joined by “and”; a condition that tells them apart may be missing. Equal values may be shown once. Records with an inconclusive call do not appear. Where a structure was tested more than once in an assay, its records may differ in their call. Activity calls are given as the source filed them. How the source made its calls, unless noted: active means hit-call score of the fitted dose curve at least 0.9, where 1 is the maximum; inactive means score below 0.9.

Legend:
[1] = CCTE_Harrill_HTTr_Viability_MCF7: CCTE's 6-hour Cell Viability Assessment for the High-Throughput Transcriptomics (HTTr) Platform, in MCF-7 cells cultured in DMEM + 10% fetal bovine serum, Harrill Lab (AID 2284010)
Procedure, shortened: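 MCF-7 cells in DMEM + 10% FBS, 384-well, exposed 6 h to an eight-point dilution series. Membrane integrity scored by high-content imaging of propidium iodide exclusion; bidirectional fit versus DMSO.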

[2] = CCTE_Harrill_HTTr_Apoptosis_MCF7: CCTE's 6-hour Apoptosis Assessment for the High-Throughput Transcriptomics (HTTr) Platform, in MCF-7 cells cultured in DMEM + 10% fetal bovine serum, Harrill Lab (AID 2284011)
Procedure, shortened: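 MCF-7 cells in DMEM + 10% FBS exposed 6 h to chemicals over an eight-point dilution series. Caspase-3/7 activation imaged by high-content CellEvent Green staining; fitted bidirectionally versus DMSO.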

[3] = CCTE_Simmons_MITO_basal_resp_rate: CCTE's HepG2 Seahorse XF Respirometric Screening Assay at Basal Respiratory State, Simmons Lab (AID 2284001); conditions: actives raise or lower the signal
Procedure, shortened: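 HepG2 oxygen consumption on Seahorse XF96 after compound injection, 7 concentrations 125 nM–100 uM final, reads every 6 min over 72 min. Triplicate biological replicates; bidirectional fit vs DMSO; fenpyroximate and 2,4-dinitrophenol controls.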

[4] = CCTE_Simmons_MITO_max_resp_rate: CCTE's HepG2 Seahorse XF Respirometric Screening Assay at Maximal Respiratory State [uncoupled], Simmons Lab (AID 2284002); conditions: actives raise or lower the signal
Procedure, shortened: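 HepG2 oxygen consumption measured on Seahorse XF after FCCP uncoupling, following test compound injection; 7 concentrations from 125 nM to 100 uM final. Readings every 6 min over 72 min, three biological replicates; bidirectional fit versus DMSO.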

[5] = CCTE_Simmons_MITO_inhib_resp_rate: CCTE's HepG2 Seahorse XF Respirometric Screening Assay at Inhibited Respiratory State [full ETC block], Simmons Lab (AID 2284006); conditions: actives raise or lower the signal
Procedure, shortened: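 HepG2 oxygen consumption was measured by Seahorse XF after compound, FCCP, then rotenone/antimycin A injections. Seven concentrations from 125 nM to 100 uM (final) were tested, with 6-min kinetic reads over 72 minutes. Inhibited-state OCR was fitted bidirectionally against DMSO.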

[6] = CCTE_Simmons_MITO_viability: CellTiter-Glo Viability Assessment for CCTE's HepG2 Seahorse XF Respirometric Screening Assay [post-hoc], Simmons Lab (AID 2284007; active means hit-call score of the fitted dose curve at least 0.9, where 1 is the maximum;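 on AC50: cells exposed to chemical for 90 min before the ATP read; actives lower ATP signal relative to DMSO baseline meaning reduced viability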)
Procedure, shortened: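 HepG2 cells exposed 90 min to 7 concentrations from 125 nM to 100 uM final, then ATP measured by luciferase luminescence. Three biological replicates per concentration; DMSO vehicle; dichlone control at 10 nM–100 uM.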

[7] = CCTE_Shafer_MEA_acute_spike_number: CCTE's Neural Acute Assay for Total Number of Spikes, Shafer Lab (AID 2284008);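 on AC50: curve fitted for decrease in spike count so AC50 reflects inhibitors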
Procedure, shortened: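 Rat primary cortical neurons on 48-well MEA plates, DIV 13 or 15, at 37 C. 40 min baseline then 40 min with compound (0.03-40 uM); spikes detected at 8x rms noise, expressed as percent change from baseline.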

[8] = CCTE_Harrill_HTTr_CellCount_MCF7: CCTE's Cell Proliferation Assessment for the High-Throughput Transcriptomics (HTTr) Platform, Harrill Lab (AID 2284012; active means hit-call score of the fitted dose curve at least 0.9, where 1 is the maximum;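 further: cells exposed to compound for six hours; intended direction is loss of nuclei count meaning fewer cells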)
Procedure, shortened: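 MCF7 cells exposed 6 hours to an eight-point dilution series; Hoechst-stained nuclei counted by high-content imaging. Bidirectional curve fitting against DMSO baseline.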

[9] = CCTE_Shafer_MEA_acute_burst_number: CCTE's Neural Acute Assay for Single-Electrode Bursts, Shafer Lab (AID 2284013)
Procedure, shortened: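 Primary rat cortical neurons on 16-electrode MEA wells, treated on DIV 13 or 15 with compound at 0.03-40 uM. Single-electrode burst count from 40-min recordings at 37 C before and after exposure; percent change from baseline per well, DMSO negative control.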

[10] = CCTE_Shafer_MEA_acute_burst_duration_mean: CCTE's Neural Acute Assay for Mean Burst Duration, Shafer Lab (AID 2284014);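 further: hits are decreases in mean burst duration relative to DMSO controls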
Procedure, shortened: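 Rat primary cortical neurons on 48-well MEA, treated at DIV 13 or 15 with 0.03-40 uM in at least 3 wells. Value is percent change in mean burst duration, comparing 40 min recordings at 37 C before and during exposure.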

Q: For `O=C1OCc2ccccc21`, which outcome [1] is on record?
A: inactive

Q: And the outcome [2]?
A: inactive

Q: For `CC/C(=C(\c1ccccc1)c1ccc(OCCN(C)C)cc1)c1ccccc1`, which outcome [3] is on record?
A: inactive

Q: What about the outcome [4] of the same molecule?
A: inactive

Q: What about the outcome [5] of the same molecule?
A: inactive

Q: And the AC50 [6]?
A: 73.5 µM (active)

Q: What about the AC50 [7] of the same molecule?
A: 2.73 µM (active) and 4.6 µM (active)

Q: And the AC50 [1]?
A: 67.3 µM (active)

Q: What about the outcome [1] of the same molecule?
A: inactive

Q: What about the outcome [2] of the same molecule?
A: inactive

Q: And the AC50 [8]?
A: 72.5 µM (active)

Q: And the outcome [8]?
A: inactive

Q: And the AC50 [9]?
A: 2.79 µM (active) and 4.2 µM (active)

Q: And the outcome [10]?
A: inactive

Q: Which results are given for `Cc1ccncc1`?
A: outcome [1]: inactive; outcome [2]: inactive

Q: Which outcome [7] does the source give for `CC(C)CCCC(C)(C)O` here?
A: inactive

Q: And the outcome [9]?
A: inactive

Q: What about the outcome [10] of the same molecule?
A: inactive

Q: Which results are given for `N[C@@H](CCC(=O)O)C(=O)O`?
A: outcome [7]: inactive; outcome [9]: inactive; outcome [10]: inactive

Q: With `CCCCOCCOCCO` as the molecule, how does the outcome [7] read?
A: inactive

Q: What about the outcome [1] of the same molecule?
A: inactive

Q: What about the outcome [2] of the same molecule?
A: inactive

Q: And the outcome [8]?
A: inactive

Q: What about the outcome [9] of the same molecule?
A: inactive

Q: And the outcome [10]?
A: inactive

Q: What does the source list for `C#C[C@]1(O)CC[C@H]2[C@@H]3CCc4cc(O)ccc4[C@H]3CC[C@@]21C`?
A: AC50 [3]: 33.4 µM (active); outcome [4]: inactive; outcome [5]: inactive; outcome [6]: inactive; outcome [1]: inactive; outcome [2]: inactive; outcome [8]: inactive

Q: What does the source list for `O=C(c1ccc(OCCN2CCCCC2)cc1)c1c(-c2ccc(O)cc2)sc2cc(O)ccc12`?
A: AC50 [7]: 14.3 µM (active); outcome [2]: inactive; outcome [8]: inactive; AC50 [9]: 11.2 µM (active); outcome [10]: inactive

Q: For `C=C1CC/C=C(\C)CC[C@@H]2[C@@H]1CC2(C)C`, which outcome [1] is on record?
A: inactive

Q: What about the outcome [2] of the same molecule?
A: inactive

Q: Which outcome [1] does the source give for `NS(=O)(=O)c1cc(C(=O)O)c(NCc2ccco2)cc1Cl` here?
A: inactive

Q: And the outcome [2]?
A: inactive

Q: What does the source list for `[O-]/[N+](=N\O)c1ccccc1`?
A: outcome [2]: inactive; outcome [8]: inactive

Q: For `O=C(O)c1ccccc1O`, which outcome [2] is on record?
A: inactive

Q: What about the outcome [8] of the same molecule?
A: inactive

Q: Which outcome [2] does the source give for `CCCCCC1CCC(=O)O1` (stereo unspecified) here?
A: inactive

Q: Which results are given for `CC12CCC(C1)C(C)(C)C2O` (stereo unspecified)?
A: outcome [2]: inactive; outcome [8]: inactive

Q: Which results are given for `CCCCCCCCCCCCCC(=O)OCC`?
A: outcome [2]: inactive; outcome [8]: inactive

Q: Which outcome [2] does the source give for `Cc1ccc(C(C)(C)O)cc1` here?
A: inactive

Q: What about the outcome [8] of the same molecule?
A: inactive

Q: Which outcome [2] does the source give for `c1ccc2scnc2c1` here?
A: inactive

Q: And the outcome [8]?
A: inactive

Q: For `CCCCCCCCCC(=O)OCC`, which outcome [2] is on record?
A: inactive

Q: What about the outcome [8] of the same molecule?
A: inactive

Q: Which outcome [2] does the source give for `COC(=O)C(C)Oc1ccc(Oc2ncc(C(F)(F)F)cc2Cl)cc1` (stereo unspecified) here?
A: inactive

Q: And the outcome [8]?
A: inactive

Q: With `CC(O)COCC(C)O` (stereo unspecified) as the molecule, how does the outcome [2] read?
A: inactive

Q: What about the outcome [8] of the same molecule?
A: inactive

Q: Which outcome [2] does the source give for `NC(=O)c1cccnc1` here?
A: inactive

Q: What about the outcome [8] of the same molecule?
A: inactive

Q: Which results are given for `CN1CCc2cccc3c2[C@H]1Cc1ccc(O)c(O)c1-3`?
A: outcome [2]: inactive; outcome [8]: inactive

Q: With `NC(N)=S` as the molecule, how does the outcome [2] read?
A: inactive

Q: What about the outcome [8] of the same molecule?
A: inactive

Q: With `O=C(O)c1cc2ccccc2cc1O` as the molecule, how does the outcome [2] read?
A: inactive

Q: And the outcome [8]?
A: inactive

Q: With `NC(N)=NC(N)=NCCc1ccccc1` as the molecule, how does the outcome [2] read?
A: inactive

Q: And the outcome [8]?
A: inactive

Q: Which outcome [2] does the source give for `COc1ccccc1O` here?
A: inactive

Q: What about the outcome [8] of the same molecule?
A: inactive

Q: For `C[C@H](CCC(=O)O)[C@H]1CC[C@H]2[C@@H]3CC[C@@H]4C[C@H](O)CC[C@]4(C)[C@H]3CC[C@]12C`, which outcome [2] is on record?
A: inactive

Q: What about the outcome [8] of the same molecule?
A: inactive

Q: With `C1COCO1` as the molecule, how does the outcome [2] read?
A: inactive

Q: And the outcome [8]?
A: inactive

Q: With `CC(=O)N(C)C` as the molecule, how does the outcome [2] read?
A: inactive

Q: And the outcome [8]?
A: inactive

Q: What does the source list for `O=C(O)c1cc(C(=O)O)c(C(=O)O)cc1C(=O)O`?
A: outcome [2]: inactive; outcome [8]: inactive

Q: Which outcome [2] does the source give for `CN(C)CCCNCCCN(C)C` here?
A: inactive

Q: What about the outcome [8] of the same molecule?
A: inactive

Q: For `COc1ccc2[nH]cc(CCNC(C)=O)c2c1`, which outcome [2] is on record?
A: inactive

Q: What about the outcome [8] of the same molecule?
A: inactive

Q: With `CC(=O)C1C(=O)C=C(C)OC1=O` (stereo unspecified) as the molecule, how does the outcome [2] read?
A: inactive

Q: And the outcome [8]?
A: inactive

Q: What does the source list for `CN(C)C(=O)Nc1ccccc1`?
A: outcome [2]: inactive; outcome [8]: inactive

Q: With `CCOc1ccc(NC(C)=O)cc1` as the molecule, how does the outcome [2] read?
A: inactive

Q: What about the outcome [8] of the same molecule?
A: inactive

Q: Which outcome [2] does the source give for `Cc1cccc(O)c1` here?
A: inactive

Q: And the outcome [8]?
A: inactive

Q: For `CCCCOC(=O)C(C)OC(=O)CCC` (stereo unspecified), which outcome [2] is on record?
A: inactive

Q: And the outcome [8]?
A: inactive

Q: For `CN(C)C`, which outcome [2] is on record?
A: inactive

Q: And the outcome [8]?
A: inactive

Q: Which results are given for `CC(C)(O)CCc1ccccc1`?
A: outcome [2]: inactive; outcome [8]: inactive
